AmpC det inh: AmpC beta-lactamase inhibition, detergent assay | P00811 | purified AmpC, nitrocefin hydrolysis with detergent | Potency, µM (top dose mostly 28.7 µM), for inactives: at the highest dose activity change, negative = inhibition | 0.09% of 71,000 active | AID 584; active means well fitted curve in the direction sought with a large enough effect; inconclusive means small, poorly fitted or top-dose-only effect; further: on the % scale 0 is the no-effect control and ±100 the full control effect
Target sequence (P00811 whole entry, looked up): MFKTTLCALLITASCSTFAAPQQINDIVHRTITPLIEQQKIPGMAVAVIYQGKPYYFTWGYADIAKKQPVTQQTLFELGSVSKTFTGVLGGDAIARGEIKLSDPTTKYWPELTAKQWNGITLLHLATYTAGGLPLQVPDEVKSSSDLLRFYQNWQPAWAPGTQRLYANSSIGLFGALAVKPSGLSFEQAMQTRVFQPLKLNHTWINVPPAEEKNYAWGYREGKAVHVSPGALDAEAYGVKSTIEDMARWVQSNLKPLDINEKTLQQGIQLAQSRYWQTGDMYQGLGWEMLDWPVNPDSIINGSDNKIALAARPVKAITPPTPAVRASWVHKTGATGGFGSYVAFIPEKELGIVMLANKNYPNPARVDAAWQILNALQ
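E. coli AmpC (5.3 nM) in 20 mM phosphate pH 7.0 with 0.01% Triton X-100, preincubated 15 min RT with compound; nitrocefin (2 uL of 800 uM stock) hydrolysis followed by 480 nm absorbance every 20 s over 4 min.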
SmPrx2 inh: blocks S. mansoni peroxiredoxin 2 enzymatic activity | 0.07% of 65,000 active | AID 448 | Potency, µM | S. mansoni Prx2 activity coupled to TGR/GSH (TGR is thioredoxin glutathione reductase), NADPH fluorescence loss, qHTS
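Prx2 inhibition was measured as reduced NADPH consumption when electrons flowed from NADPH through TGR and glutathione to Prx2 and H2O2. Plates were read kinetically over 8 min; enzyme reagents were held at 4 deg C during dispensing.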
AmpC inh no det: blocks E. coli AmpC beta-lactamase in absence of detergent | AID 585 | P00811 | AmpC nitrocefin hydrolysis, absorbance 480 nm, no detergent | 1.8% of 71,000 active | Potency, µM (titrated, usually from 28.7 µM), without a hit: top-dose activity change, negative = inhibition; further: % of control where 0% means no effect
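AmpC, 20 mM phosphate pH 7.0; 15 min cpd preinc, RT; start with nitrocefin (800 uM stock); A480 kinetic read, 20 s intervals, 4 min. No-enzyme wells = negative control.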
Anthrax LT inh: blocks cellular internalization of anthrax lethal toxin; Cells, anthrax lethal toxin internalization, FRET ratio (460/530); Potency, µM (top dose mostly 40 µM), for inactives: top-dose activity change, negative = inhibition, usual class: inhibitors; 0.67% of 70,000 active; AID 912; further: on the % scale 0 is the no-effect control and ±100 the full control effect; nearly all actives have a fitted effect of over 50% in size
Starred values were filed as active, the others as inactive; ? = inconclusive; nt = not tested or not shown; ! = not active in a repeat; [ ] = remark or other dose. Rows were chosen to be rich in hits. Some 2.4% of all compounds tested hit in one or more screens of this group. Unless noted, the call rests on the fitted dose curve. Potency means the concentration at half of the fitted maximal effect.

SMILES | AmpC det inh | SmPrx2 inh | AmpC inh no det | Anthrax LT inh
COc1ccc2[nH]cc(CCNc3cc(-c4c(C)noc4C)ncn3)c2c1 | 7.1% | >57 | 7.8% | -12.1%
CCOC(=O)CCc1c(C)c2ccc(OCc3nn[nH]n3)cc2oc1=O | -0.4% | >57 | 1.3% | ?
C[C@@]12CC[C@@H]3[C@H](CCC4=CC(=O)CC[C@]43C)[C@@H]1CC[C@@H]2C(=O)COS(=O)(=O)c1ccc(Br)cc1 | -3.4%[5.75 µM] | >57 | 9.9%[5.75 µM] | -4.5%[8 µM]
COC(=O)c1ccc(-c2nn(C)c(=O)c3ccccc23)cc1 | 11.2% | >57 | 3.98µM*[single pt active] | -14.5%
CC1(C)S[C@@H]2[C@H](NC(=O)C3(N)CCCCC3)C(=O)N2[C@H]1C(=O)O | 0.0126µM* | >57 | 0.00631µM* | -12.4%[3.58 µM]
COc1c2ccoc2nc2c(OC)c(OC[C@H](O)C(C)(C)O)ccc12 | -4.2% | >57 | 8.6% | 12.6µM*!
C1CCCNCC1 | 9.7% | nt | -6.1% | -5.3%
CCOc1ccc2nc(NC(=O)Nc3cccs3)sc2c1 | 9.8% | >57 | 3.16µM*[single pt active] | ?
CO/N=C(\C(=O)N[C@@H]1C(=O)N2C(C(=O)O)=C(COC(C)=O)CS[C@@H]12)c1csc(N)n1 | 1.26µM* | >57 | 1.26µM*! | 3.1%[3.58 µM]
CN(C)CS/C(N)=N/[C@H](O)C(Cl)(Cl)Cl | -2.0%[5.75 µM] | >57 | -6.9%[5.75 µM] | -14.9%[8 µM]
Cc1n[nH]c(C)c1S(=O)(=O)N1CCCC(C(=O)NCc2cccs2)C1 (stereo not drawn) | -0.7% | >57 | 13.8% | -3.3%
Cc1cc2ccc(OC(=O)c3ccc(N=C(N)N)cc3)cc2oc1=O | -3.4%[5.75 µM] | ? | 6.4%[5.75 µM] | ?
COc1ccccc1NC(=O)NCCN1C(=O)C2C3C=CC(C3)C2C1=O (stereo not drawn) | 10.9% | >57 | 3.98µM*[single pt active] | -1.0%
O=C(NCCN1CCN(C(=O)Nc2ccccc2)CC1)Nc1ccccc1 | 12.1% | >57 | 3.98µM*[single pt active] | -15.0%
Cc1[nH]nc2nc(SCC(=O)NCC3CCCO3)n(-c3ccc(Br)cc3)c(=N)c12 (stereo not drawn) | -2.0% | >57 | 135.2% | -17.8%
CCCCC#Cc1nc(N)c2ncn([C@@H]3O[C@@H](C(=O)NCC)[C@H](O)[C@@H]3O)c2n1 | -3.1% | >57 | 14.8% | -15.6%
Cc1cccc(OCC(O)CN2C(C)(C)CC(O)CC2(C)C)c1C (stereo not drawn) | -0.7% | >57 | 14.6% | -2.8%
CN(C)c1ccc(C(=O)OCC(=O)Nc2ccc(S(N)(=O)=O)cc2)cc1 | -1.5% | >57 | 15.8µM*[single pt active] | 8.7%
Brc1ccccc1-c1nnc(CSc2nncn2-c2ccccc2)o1 | -4.5% | >57 | 11.4% | -1.4%
CC1C(c2ccccc2)N(C)CCC12NC(=O)NC2=O (stereo not drawn) | -2.8% | >57 | 7.0% | 5.8%
O=C(O)c1ccccc1-c1c2cc(Br)c(=O)cc-2oc2[c]([Hg])c(O)c(Br)cc12 | -3.3%[12.8 µM] | 0.0366* | -16.8%[12.8 µM] | ?
Cc1cc(C)nc(SCC(=O)Nc2ccc(S(=O)(=O)Nc3onc(C)c3C)cc2)n1 | 5.1% | >57 | 7.4% | -4.5%
CC(=O)N1C[C@@H]2C[C@H](C1)c1cccc(=O)n1C2 | 1.8% | >57 | 3.1% | ?
Cc1ccc(-c2nc(CS(=O)CC(=O)NCCN(CC(C)C)CC(C)C)c(C)o2)cc1 (stereo not drawn) | -3.5% | >57 | 92.3% | -9.9%
Cc1ccc(C)c2[nH]c(=O)c(CN(CCN3CCCC3)C(=O)Nc3cccc(Cl)c3)cc12 | -2.6% | >57 | 98.5% | 7.94µM*
SMILES | AmpC det inh | SmPrx2 inh | AmpC inh no det | Anthrax LT inh
COc1cc2c3cc1Oc1cc(ccc1O)C[C@@H]1c4c(cc(OC)c(O)c4Oc4ccc(cc4)C[C@H]3[N+](C)(C)CC2)CC[N+]1(C)C | -5.3%[5.75 µM] | >57 | 18.7%[5.75 µM] | -7.2%[8 µM]
COc1ccc(CN2C(=O)C3C4C=CC(C4)C3C2=O)cc1 (stereo not drawn) | -2.8% | >57 | -0.1% | 3.0%
COc1ccc2c3c([nH]c2c1)[C@H]1C[C@@H]2[C@@H](C[C@@H](O)[C@H](OC)[C@H]2C(=O)O)CN1CC3 | -2.0%[5.75 µM] | >57 | -0.4%[5.75 µM] | -12.7%[8 µM]
CC(=O)Nc1ccc(C(=O)CCl)cc1 | 9.3% | nt | -9.4% | 12.6µM*
C=CCN1CC[C@]23c4c5ccc(O)c4O[C@@H]2/C(=N/NC(=O)c2ccccc2)CC[C@@]3(O)[C@H]1C5 | -2.9% | >57 | 0.2% | ?
O=C1C(C2=C(O)c3ccccc3C2=O)=Nc2ccccc21 | 10.9% | >57 | 12.6µM* | -5.7%
Cc1ccc(NC(=O)NCCN2C(=O)C3C4C=CC(C4)C3C2=O)cc1 (stereo not drawn) | 9.9% | >57 | 3.98µM*[single pt active] | 2.9%
Cc1cnc(NC(=O)CCCSc2nc3ccccc3s2)s1 | -4.1% | >57 | 12.6µM* | 18.3%
CCCCNC(=O)Cn1c(=O)n(C)c2ccccc21 | 9.3% | >57 | 3.98µM*[single pt active] | -11.6%
COc1cc2[nH]c(=O)c(C(=O)NCCCN3CCCCC3)c(O)c2cc1OC | 8.6% | >57 | 30.6% | 12.6µM*
Cc1cccc(OCC(=O)NCc2ccncc2)c1C | 11.4% | >57 | 3.16µM*[single pt active] | -5.1%
COc1ccc(CNc2nc(-c3ccccc3OC)nc3ccccc23)c(OC)c1 | 8.3% | >57 | 82.7% | ?
O=C(Cc1ccc2c(c1)OCCO2)c1c(O)cc(O)cc1O | -3.7% | >57 | 10µM* | -0.6%
COc1ccc(S(=O)(=O)n2nc(-c3cc(OC)c(OC)c(OC)c3)cc2N)cc1OC | 6.1% | >57 | 129.7% | 16.3%
O=C1c2ccccc2C(Nc2cccnc2)N1Cc1ccc2c(c1)OCO2 (stereo not drawn) | 12.9% | >57 | 3.16µM*[single pt active] | 0.3%
COc1ccccc1NC(=O)C1=C(C)Nc2ncnn2C1c1cccs1 (stereo not drawn) | -1.7% | >57 | 9.5% | ?
O=C(Nc1nc(-c2cccs2)cs1)c1ccc(Cl)s1 | 12.3% | >57 | ? | 10µM*
Cc1ccc(S(=O)(=O)C2(C(=O)Nc3ccc4c(c3)OCO4)CC2)cc1 | 22.2% | >57 | 3.98µM*[single pt active] | -6.7%
O=C(O)CCc1c2ccc(=O)c(O)c-2oc2c(O)c(O)ccc12 | -26.4%[5.75 µM] | >57 | 2.51µM* | -25.6%[8 µM]
O=C1c2ccccc2C(O)N1c1ccc(Cl)cc1 (stereo not drawn) | 7.4% | >57 | -8.1% | -13.5%
COc1cccc(C2c3c(oc4ccccc4c3=O)C(=O)N2CCCN2CCOCC2)c1 (stereo not drawn) | 12.2% | >57 | 3.98µM*[single pt active] | 0.6%
COc1ccc(OC)c(C2CC(=O)N3CN(c4ccc(C)c(Cl)c4)CSC3=C2C#N)c1 (stereo not drawn) | 11.0% | >57 | -7.6% | -15.1%
CN(c1nnc(N)s1)C1CCCCC1 | 21.1% | >57 | 3.98µM*[single pt active] | -2.3%
S=C([S-])NCCNC(=S)[S-].[Zn+2] | 2.1% | nt | -13.8% | ?
CCN1CCCC1CNC(=O)c1cc2c(-c3ccc(Cl)cc3)nn(C)c2s1 (stereo not drawn) | 13.8% | >57 | 3.98µM*[single pt active] | 3.98µM*
COc1ccc2ccccc2c1C1CC(=O)N2CN(C)CSC2=C1C#N (stereo not drawn) | -7.0% | >57 | 25.5% | -28.5%
